Where “and” joins values, the source holds several entries; their conditions need not be identical. Equal entries are not always repeated. In all, about 5,500 compounds went through this assay and about 2,000 (36%) were called active. Roughly 18% stayed inconclusive and do not appear here. Rule as the data show it: active = normalized growth mostly below about 0.91 (no sharp cut-off); inconclusive = no clear call, values can overlap the other calls; inactive = mostly above about 0.92. Some of the results follow.
Assay: chemical genetic growth profiling, strain panel (AID 1159580);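 also: tested at 20 µM; growth read once vehicle control cultures reached saturation at 30 °C; 1 = growth at the plate median or of vehicle wells; lower values mean less growth of the strain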
Settings: S. cerevisiae deletion strains, growth OD

Measured: normalized growth

COC(=O)c1cc(=O)c(O)c2c(O)c(O)ccc2c1
active: locus YCL029C, strain bik1, hits give low values 0.713 | locus YDL035C, strain GPR1, hits give low values 0.512 | locus YDL074C, strain BRE1, hits give low values 0.743 | locus YDL101C, strain DUN1, hits give low values 0.778 | locus YDL185W, strain tfp1, hits give low values 0.631 | locus YDL192W, strain arf1, hits give low values 0.772 | locus YDR101C, strain arx1, hits give low values 0.842 | locus YDR137W, strain rgp1, hits give low values 0.821 | locus YDR150W, strain NUM1, hits give low values 0.852 | locus YDR162C, strain NBP2, hits give low values 0.275 | locus YDR318W, strain mcm21, hits give low values 0.856 | locus YDR502C, strain sam2, hits give low values 0.891 | locus YER155C, strain BEM2, hits give low values 0.922 | locus YER167W, strain BCK2, hits give low values 0.862 | locus YGL078C, strain dbp3, hits give low values 0.732 | locus YGL086W, strain mad1, hits give low values 0.71 | locus YGL248W, strain PDE1, hits give low values 0.73 | locus YGR078C, strain PAC10, hits give low values 0.713 | locus YGR135W, strain pre9, hits give low values 0.795 | locus YGR229C, strain SMI1, hits give low values 0.151 | locus YHR030C, strain SLT2, hits give low values 0.604 and 0.636 | locus YHR079C, strain IRE1 (second series), hits give low values 0.874 | locus YHR079C, strain IRE1, hits give low values 0.81 | locus YHR129C, strain ARP1, hits give low values 0.681 | locus YHR200W, strain rpn10, hits give low values 0.878 | locus YIL066C, strain RNR3, hits give low values 0.552 | locus YIL073C, strain SPO22, hits give low values 0.416 | locus YIL125W, strain kgd1, hits give low values 0.812 | locus YJL095W, strain BCK1, hits give low values 0.59 and 0.624 | locus YJL168C, strain set2, hits give low values 0.924 | locus YJL187C, strain SWE1 (second series), hits give low values 0.627
inactive: locus YAL021C, strain ccr4, hits give low values 1 | locus YAL026C, strain drs2, hits give low values 0.968 | locus YAL030W, strain snc1, hits give low values 0.991 | locus YBL061C, strain skt5, hits give low values 0.988 | locus YBR009C, strain hhf1, hits give low values 0.985 | locus YBR021W, strain FUR4, hits give low values 1.07 | locus YBR023C, strain chs3, hits give low values 0.995 | locus YBR171W, strain sec66, hits give low values 0.976 | locus YBR229C, strain ROT2, hits give low values 0.976 | locus YBR231C, strain swc5, hits give low values 0.976 | locus YBR279W, strain paf1, hits give low values 1 | locus YCL011C, strain gbp2, hits give low values 1 | locus YCL016C, strain dcc1, hits give low values 0.989 | locus YCL061C, strain MRC1, hits give low values 0.987 | locus YCL069W, strain vba3, hits give low values 1 | locus YCR088W, strain abp1, hits give low values 0.997 | locus YDL005C, strain med2, hits give low values 1.01 | locus YDL040C, strain nat1, hits give low values 0.986 | locus YDR001C, strain nth1, hits give low values 0.999 | locus YDR069C, strain doa4, hits give low values 0.955 | locus YDR159W, strain sac3, hits give low values 0.947 | locus YDR195W, strain ref2 0.934 | locus YDR297W, strain sur2, hits give low values 0.987 | locus YDR334W, strain swr1, hits give low values 0.983 | locus YDR335W, strain msn5, hits give low values 0.994 | locus YDR388W, hits give low values 0.954 | locus YDR392W, strain spt3, hits give low values 0.99 | locus YEL003W, strain gim4, hits give low values 0.996 | locus YEL037C, strain rad23, hits give low values 0.997 | locus YEL061C, strain CIN8 (second series), hits give low values 0.994 | locus YER015W, strain faa2, hits give low values 0.985 | locus YER016W, strain bim1, hits give low values 0.973 | locus YER110C, hits give low values 0.988 | locus YER111C, strain swi4, hits give low values 0.976 | locus YER155C, strain BEM2 (second series), hits give low values 0.977 | locus YFR010W, strain ubp6, hits give low values 0.958 | locus YGL167C, strain pmr1, hits give low values 0.98 | locus YGL173C, strain kem1, hits give low values 0.984 | locus YGL227W, strain vid30, hits give low values 0.988 | locus YGL240W, strain doc1, hits give low values 1.01 | locus YGL253W, strain hxk2, hits give low values 0.998 | locus YGR252W, strain gcn5, hits give low values 0.948 | locus YHR013C, strain ard1, hits give low values 1.04 | locus YHR027C, strain rpn1, hits give low values 0.991 | locus YHR094C, strain hxt1, hits give low values 0.968 | locus YHR142W, strain chs7, hits give low values 1.02 | locus YIR030C, strain dcg1, hits give low values 0.932 | locus YJL092W, strain hpr5, hits give low values 0.991 | locus YJL095W, strain BCK1 (second series), hits give low values 0.99 | locus YJL115W, strain asf1, hits give low values 0.99 | locus YJL129C, strain trk1, hits give low values 0.997 | locus YJL134W, strain LCB3, hits give low values 0.958 | locus YJL154C, strain vps35, hits give low values 1.02 | locus YJL164C, strain tpk1, hits give low values 0.995 | locus YJL166W, strain qcr8, hits give low values 0.999 | locus YJL187C, strain SWE1, hits give low values 0.992

Source: PubChem BioAssay AID1159580 (chemical genetic matrix, 2015)
